# “And” between values parts separate entries of the source, which are not always exact repeats. Equal entries are not always repeated. Structures can show the parent of a compound that is named as a salt.
# Key:
# Assay in all cases: cell viability relative to vehicle control; higher = less cytotoxic
# Conditions in all cases: 10 µM
# [1] = test system: K562
# How it was run: (§1)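 Screening covered the Selleck bioactive, kinase and epigenetic probe libraries, less identity-inconsistent compounds, on CRISPR-edited mutant clones and isogenic wild-type clones of four leukaemia lines. Cells, at 2000 per well in 50 µL medium, received a single 10 µM acoustically dispensed dose. After 48 h the supernatant was removed and CellTiter-Glo luminescence was read. Viability was analysed in Genedata Screener as percent of the on-plate vehicle control.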
# [2] = test system: MARIMO
# How it was run: as §1
# [3] = test system: MOLM14
# How it was run: as §1
# [4] = test system: OCI-AML2
# How it was run: as §1
Compound,cell viability ([1]; SRSF2 genotype: SRSF2 P95H/wt),cell viability ([1]; SRSF2 genotype: SRSF2 wt/wt),cell viability ([2]; SRSF2 genotype: SRSF2 P95H/wt),cell viability ([2]; SRSF2 genotype: SRSF2 wt/wt),cell viability ([3]; SRSF2 genotype: SRSF2 P95H/wt),cell viability ([3]; SRSF2 genotype: SRSF2 wt/wt),cell viability ([4]; SRSF2 genotype: P95H/wt),cell viability ([4]; SRSF2 genotype: wt/wt)
OCC(CO)N[C@H]1C[C@](O)(CO)[C@@H](O)[C@H](O)[C@H]1O [Voglibose],96.2% and 91.4%,96.6%,98.1%,104%,99.7%,97.5%,92.3%,109%
COc1cnc(NS(=O)(=O)c2ccc(N)cc2)nc1 [Sulfameter (Bayrena)],98.4% and 101%,98.9%,106%,96%,105%,102%,115%,99%
CC1(C)CC[C@]2(C(=O)O)CC[C@]3(CO)C(=CC[C@@H]4[C@@]5(C)C[C@H](O)[C@H](O[C@@H]6O[C@H](CO)[C@@H](O)[C@H](O)[C@H]6O)[C@@](C)(C(=O)O)[C@@H]5CC[C@]43C)[C@@H]2C1 [Tenuifolin],102% and 96.9%,105%,104%,112%,99.4%,108%,102%,103%
CCCCCCCC(=O)CCc1ccc(O)c(OC)c1 [6-Paradol],93.9% and 99.3%,104%,93.3%,99.7%,94.3%,104%,94.1%,91.6%
CCCCCCCCCCCCCCCC(=O)O[C@@H]1[C@@H](O)[C@@H](O)[C@@H]([C@H](NC(=O)[C@@H]2C[C@@H](CCC)CN2C)[C@H](C)Cl)O[C@@H]1SC [Clindamycin palmitate HCl],90.7% and 98.9%,94.8%,103%,108%,101%,105%,93.6%,101%
CC(C)=CCC[C@](C)(O[C@@H]1O[C@H](CO[C@@H]2OC[C@H](O)[C@H](O)[C@H]2O)[C@@H](O)[C@H](O)[C@H]1O)[C@H]1CC[C@]2(C)[C@@H]1[C@H](O)C[C@@H]1[C@@]3(C)CC[C@H](O[C@@H]4O[C@H](CO)[C@@H](O)[C@H](O)[C@H]4O[C@@H]4O[C@H](CO)[C@@H](O)[C@H](O)[C@H]4O)C(C)(C)[C@@H]3CC[C@]12C [Ginsenoside Rb2],86% and 89.7%,84%,88.4%,98.1%,92.2%,87.7%,83.2%,101%
Cc1cc(O)c2c(c1)C(=O)c1cccc(O)c1C2=O [Chrysophanic acid (Chrysophanol)],100% and 95.6%,100%,96.9%,95.8%,114%,106%,89.2%,83%
C[C@H]1COC2=C1C(=O)C(=O)c1c2ccc2c1CCCC2(C)C [Cryptotanshinone],32.1% and 18.5%,47.8%,60.3%,76.1%,58.6%,69.2%,42.7%,46.5%
NC(=O)c1cccc2cn(-c3ccc(C4CCCNC4)cc3)nc12 (stereo unspecified) [MK-4827(Niraparib)],102% and 104%,86.9%,40.9%,57.4%,25.2%,8.96%,45.3%,51.5%
N#Cc1cccc(-c2c[nH]c3ncnc(N4CCOCC4)c23)c1,102% and 106%,102%,81.9%,92.8%,96.8%,103%,109%,106%
O=C(O)CCCC[C@@H]1CCSS1 (racemic) [Thioctic acid],94.1% and 87.7%,88.3%,93.1%,99.4%,92.8%,94.1%,97.1%,98.9%
Fc1ccc2c(/C=C/c3nn[nH]n3)c[nH]c2c1,100% and 102%,98.6%,104%,102%,94.2%,96.3%,102%,108%
Cc1cc(C)nc(SCC(=O)Nc2ncc(Cc3cccc4ccccc34)s2)n1,79.2% and 84.5%,75.5%,78.5%,86.9%,41.1%,42.4%,61.4%,66.4%
Cc1cc(C(O)=C2C(=O)C(=O)N(CCCN3CCOCC3)C2c2ccncc2)ccc1OCc1ccccc1 (stereo unspecified),96.1% and 98.6%,102%,93.9%,92.6%,107%,96.5%,103%,94.2%
CO[C@H]1/C=C\C=C(/C)C(=O)NC2=CC(=O)C(NCCN(C)C)=C(C[C@@H](C)C[C@H](OC)[C@H](O)[C@@H](C)/C=C(\C)[C@@H]1OC(N)=O)C2=O [17-DMAG HCl (Alvespimycin)],14% and 15.5%,24%,28.1%,22.5%,0.45%,0.4%,3.25%,12%
CCOC(=O)C1=C(N)Oc2ccc(Br)cc2C1C(C#N)C(=O)OCC (stereo unspecified),84.9% and 89.9%,86.5%,65.6%,56%,48.6%,74.9%,67.4%,66%
COc1cc(NS(=O)(=O)c2ccc(N)cc2)nc(OC)n1 [Sulphadimethoxine],95.8% and 87.4%,95.9%,91.3%,98%,96.7%,91.5%,90.4%,91.4%
CS(=O)(=O)c1ccc(-c2cnc(NCc3ccco3)n3cnnc23)cc1,99.9% and 93.9%,97.2%,103%,99.5%,100%,98.5%,101%,110%
C=C1[C@@H]2CC[C@@H](C2)C1(C)C [Camphene],105% and 102%,106%,102%,111%,95%,108%,98.5%,97.1%
COc1cc2c(=O)c(-c3ccc(O)cc3)coc2cc1O[C@@H]1O[C@H](CO)[C@@H](O)[C@H](O)[C@H]1O [Glycitin],98% and 97.4%,101%,95.2%,103%,97.1%,103%,89.3%,87%
CN(c1ccccc1CNc1nc(Nc2ccc3c(c2)CC(=O)N3)ncc1C(F)(F)F)S(C)(=O)=O,17% and 28.3%,16.4%,8.93%,3.27%,0.69%,0.39%,1.33%,13.7%
Cc1nc2c(O)cccc2c(=O)[nH]1,94.6% and 99.4%,114%,99.4%,93.8%,95.6%,101%,94.2%,108%

# Reference: the supplement of paper PMC10981050
